Hits are enriched below; roughly 4.1% of the tested compounds scored in any of these assays.
ssDAF12 agonist = activates DAF-12 receptor from parasite S. stercoralis; HEK293 ssDAF-12/GRIP1 lit1-tk-luc reporter, luminescence; % of 3 µM dafachronic acid response; activation, % at 6.8 µM; actives 1% (n = 370,000); AID 652126;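 active = activation above the mean over all tested compounds plus 3 SD, cut at about 0.9% in these data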;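 also: 0% = DMSO-only wells and 100% = 3 µM delta7-dafachronic acid wells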
DAX1 inh-1 = NR0B1 (DAX1) inhibition | actives 0.99% (n = 340,000) | inhibition, % at 6.75 µM | HEK293 Gal4-DAX1 luciferase reporter, luminescence;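 active = inhibition above the mean over all tested compounds plus 3 SD, cut at about 4.2% in these data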;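 also: 0% = DAX1-transfected cells with DMSO and 100% = empty-vector control cells with DMSO; inhibition shows as a rise in luminescence from relieved DAX1 repression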
hcDAF-12 act = activates DAF-12 receptor from parasite H. contortus; actives 1.4% (n = 370,000); AID 652067; HEK293 hcDAF-12 lit1-tk-luc reporter, luminescence; 0% DMSO, 100% Δ7-dafachronic acid; activation, % at 6.8 µM;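 active = activation above the mean of all tested compounds plus 3 SD, cut at about 5.5% in these data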;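 also: 100% = response to 3 µM Δ7-dafachronic acid high control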
DAX1 inh-2 = inhibitors of DAX1 repression of SF-1 activated StAR promoter; actives 1.1% (n = 370,000); inhibition, % at 6.8 µM; HEK293T StAR-luciferase reporter, SF-1/DAX-1 repression relief;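 active = inhibition above the mean over all tested compounds plus 3 SD, cut at about 3.6% in these data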;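 also: 0% = DAX-1 cells with DMSO and 100% = cells lacking DAX-1 with DMSO; higher inhibition means more luminescence from relief of DAX-1 repression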
hgDAF-12 ag = activates the H. glycines DAF-12 receptor ligand-binding domain | HEK293 GAL4-hgDAF12 UAS-luciferase reporter, agonist luminescence; normalized to butyrate control | activation, % at 6.8 µM | actives 1.8% (n = 370,000);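 active = activation above a cutoff set at the mean of all screened compounds plus 3 SD, cut at about 10% in these data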;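 also: 0% = DMSO wells and 100% = sodium butyrate wells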
LXR ag = activates human LXR-beta, counter-screen for hcDAF-12 agonists. activation, % at 6.8 µM. HEK293 Gal4-LXR tk-luc reporter, luminescence, 24 h; normalized: DMSO 0%, positive control 100%. shares compounds with hcDAF-12 act. 3,400 tested, under 10 active;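 active = mean percent activation of the reporter above a cutoff set as the average over tested compounds plus their standard deviation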
Target sequence (P55055 whole entry, looked up, the tested form may be a part): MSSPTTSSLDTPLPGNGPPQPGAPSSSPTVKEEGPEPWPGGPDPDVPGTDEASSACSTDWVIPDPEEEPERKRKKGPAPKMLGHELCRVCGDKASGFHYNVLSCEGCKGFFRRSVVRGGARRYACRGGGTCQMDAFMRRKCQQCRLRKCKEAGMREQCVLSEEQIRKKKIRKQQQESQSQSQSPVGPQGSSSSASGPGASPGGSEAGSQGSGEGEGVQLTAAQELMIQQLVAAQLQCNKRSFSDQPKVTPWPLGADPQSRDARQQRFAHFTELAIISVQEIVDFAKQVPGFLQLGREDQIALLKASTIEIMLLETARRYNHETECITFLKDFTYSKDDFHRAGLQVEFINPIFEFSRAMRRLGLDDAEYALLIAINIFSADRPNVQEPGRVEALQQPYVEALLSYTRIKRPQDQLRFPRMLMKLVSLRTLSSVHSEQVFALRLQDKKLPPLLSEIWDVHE
hcDAF12 ag = confirmation of H. contortus DAF-12 agonists. shares compounds with hcDAF-12 act. actives 61% (n = 3,400). HEK293 hcDAF-12 lit1-tk-luc reporter, luminescence; % of Δ7-dafachronic acid response. activation, % at 6.8 µM;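 active = mean activation across triplicate tests above the threshold derived from the earlier primary screen, cut at about 5.5% in these data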;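 also: 0% = DMSO only wells and 100% = 3 µM Δ7-dafachronic acid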
hgDAF12 conf = hgDAF-12 agonism, confirmation assay; activation, % at 6.8 µM; AID 743050; HEK293 GAL4-hgDAF12 luciferase reporter, agonist mode; percent of butyrate response; actives 80% (n = 3,300); shares compounds with hgDAF-12 ag;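 active = mean activation over triplicate wells above the hit cutoff derived from the earlier primary screen, cut at about 11% in these data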;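 also: 0% = DMSO low control and 100% = 2 mM sodium butyrate high control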
LXR ag 2 = counter-screen for DAF-12 agonists: agonists of human LXR-beta. 3,300 tested, under 10 active. activation, % at 6.8 µM. HEK293 Gal4-LXR luciferase reporter, 24 h. shares compounds with hgDAF-12 ag;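 active = mean activation of the triplicate above a set limit carried over from the primary screen, none filed active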
An asterisk follows results filed as active; . = no result shown.

SMILES	ssDAF12 agonist	DAX1 inh-1	hcDAF-12 act	DAX1 inh-2	hgDAF-12 ag	LXR ag	hcDAF12 ag	hgDAF12 conf	LXR ag 2
O=C(N/N=C/c1c[nH]c2ccccc12)c1ccncc1	0	2	5	0	3	.	.	.	.
COc1ccc(/C=N/Nc2cc(C)nc3c(C)cccc23)cc1	-2	-1	-2	0	2	.	.	.	.
CNc1c2cccc(C)c2nc2c(C(=O)NCCN(C)C)cccc12	4.1*	4	38*	-5	9	0	-4	.	.
Oc1c(N=Nc2ccc(F)cc2)ccc2ccccc12	0	3	7.4*	1	10	2	12*	.	.
Cn1c(SCc2ccccc2F)nc2cccnc21	0	3	8.0*	2	14*	1	5.7*	18*	1
COc1ccccc1N1CCN(c2ccc(-c3ccccc3)nn2)CC1	1.3*	-3	7.1*	3	18*	1	4	8	1
Cc1nc(N)nc(Nc2ccc(C#N)cc2)c1Br	-3	0	-3	-1	3	.	.	.	.
O=C(O)CC(NC(=O)c1ccccc1NC(=O)c1ccccc1)C(=O)O (stereo not given)	-1	1	0	1	-2	.	.	.	.
Cc1cc2ncc(-c3ccccc3)nc2cc1C	1.7*	5.0*	14*	3	19*	2	11*	23*	1
Cn1c(O)c(N=NC(=O)c2ccco2)c2ccccc21	1.3*	1	12*	4.2*	19*	1	14*	22*	1
Nn1c(SCC(=O)Nc2cccc3ccccc23)nnc1-c1cc(-c2ccccc2)n[nH]1	-1	.	-2	-3	-1	.	.	.	.
C=CCN(CC#Cc1ccccn1)Cc1ccc(OC)cc1OC	-2	.	-4	-2	-6	.	.	.	.
O=C(Nc1ccccc1)Nc1cccc2cccnc12	1.8*	3	9.0*	1	15*	1	8.6*	17*	1
COC(=O)C(CN)CN1C(=O)c2ccccc2C1=O (stereo not given)	-1	.	-2	0	0	.	.	.	.
Cc1cccc(-c2nsc(SCC(=O)NCc3ccco3)n2)c1	-1	2	1	-1	0	.	.	.	.
CC1=NN(c2ccccc2)C(=O)C1N=Nc1cccc(O)c1 (stereo not given)	1.6*	1	18*	1	14*	1	13*	19*	1
O=C(COC(=O)CNC(=O)c1ccc(Br)o1)Nc1ccc2c(c1)OCCO2	-1	0	0	0	-3	.	.	.	.
COc1ccc(C=Nn2c(-c3n[nH]c4c3CCC4)n[nH]c2=S)cc1OCc1ccccc1	-2	.	-2	0	-2	.	.	.	.
CC1(c2ccc(NC(=O)c3ccccc3F)cc2)CC1(Cl)Cl (stereo not given)	1	4.3*	9.6*	3	17*	1	6.3*	16*	1
Cc1ccc(-c2cnc3ccccc3n2)cc1C	1.5*	3	14*	3	14*	2	16*	20*	1
Cc1cc2nc(-c3cccnc3SCC(=O)NCc3ccco3)[nH]c2cc1C	1.3*	-1	11*	2	14*	1	9.1*	25*	1
Cc1ccccc1-c1cc(-c2ccccc2O)n[nH]1	1.4*	5.6*	11*	4	16*	1	8.1*	18*	1
Cc1scc(C(=O)N/N=C/c2ccc(Cl)s2)c1C	0	6.2*	8.2*	3	14*	1	6	15*	1
O=C(Nc1ccccn1)c1ccc2ccccc2n1	3.7*	1	19*	4	17*	2	22*	18*	1
C/C(=N/NC(=O)CN1CCN(Cc2ccccc2Cl)CC1)c1cccc(O)c1	-2	.	-1	-1	5	.	.	.	.
SMILES	ssDAF12 agonist	DAX1 inh-1	hcDAF-12 act	DAX1 inh-2	hgDAF-12 ag	LXR ag	hcDAF12 ag	hgDAF12 conf	LXR ag 2
COC(=O)[C@@H](C)NC(=O)C(Cc1ccc2c(c1)OCO2)NC(C)=O (stereo not given in full)	-1	.	-1	0	-1	.	.	.	.
O=C(/C=C/c1ccccc1)c1c[nH]c2ccccc12	3.8*	4.3*	12*	3	20*	2	8.3*	19*	1
COC(=O)c1ccccc1NC(=O)COC(=O)c1cccnc1	-1	1	-1	0	1	.	.	.	.
Cc1cc(NC(=O)c2ccccc2)sc1C	0	0	9.9*	4	19*	1	5	17*	1
Cc1cnc(NC(=O)Cc2ccccc2Cl)s1	-1	1	0	-1	0	.	.	.	.
O=C(NC1CCCCC1)N1CCC(n2cnc3ccccc32)CC1	-1	0	-1	0	1	.	.	.	.
CC1(C)OC(=O)C(=NNc2ccccc2)C(=O)O1	0	0	-1	-1	-1	.	.	.	.
CN1Cc2nnn(Cc3ccccc3)c2-c2ccccc2S1(=O)=O	-1	.	-2	-1	3	.	.	.	.
Cc1cccc(-c2cccc3c4c([nH]c23)[C@@H]2C[C@H](N(C)C(=O)c3ccccc3F)[C@H]([C@H](C)O)CN2CC4)c1	-2	.	2	0	-1	.	.	.	.
CC1CCCCC12NC(=O)N(CC(=O)NCc1ccccc1)C2=O (stereo not given)	-1	0	1	0	3	.	.	.	.
CCn1c(C)nnc1SCC(=O)Nc1nccs1	0	-1	3	0	-1	.	.	.	.
Cn1c(O)c(N=NC(=O)c2ccccc2O)c2ccccc21	1.6*	1	11*	3	22*	1	13*	17*	1
O=C(NN=C1CCCC1)c1ccccc1[N+](=O)[O-]	-1	2	0	0	-2	.	.	.	.
Oc1ccc(/C=N\Nc2cc(N3CCOCC3)nc(N3CCOCC3)n2)c(O)c1	-2	-2	-2	-1	-1	.	.	.	.
COc1cccc2c1CCc1c-2nc2ccccc2c1C(=O)O	0	0	8.4*	1	12*	1	7.8*	.	.
Cc1ccc(NC(=O)Nc2cc(C)on2)cc1	-1	1	0	1	5	.	.	.	.
O=C(/C=C/c1ccco1)NC(=S)Nc1cc(-c2nc3ccccc3s2)ccc1Cl	2.8*	2	12*	3	15*	0	5	6	0

Compound activity (PubChem BioAssay)
